An excerpt weighted towards active compounds, which were near 10% of everything screened.
HEK cytotox: kills HEK 293 cells | HEK 293 viability, ATP luminescence (CellTiter-Glo), 48-72 h | Potency, µM (titrated, usually from 115 µM), without a hit: at the highest dose activity change, negative = cytotoxicity, usual class: inhibitors | hit rate 6.6% among 94,000; further: nearly all actives have a fitted effect of over 60% in size
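Read-out: CellTiter-Glo ATP luminescence. Cells: HEK 293, 250 cells/well. Exposure: 48 or 72 hr, 37 degree Celsius.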
3T3 cytotox: NIH 3T3 cell cytotoxicity | Potency, µM (highest dose often 96.7 µM), inactives show top-dose activity change, negative = cytotoxicity, most hits filed as inhibitors | AID 1345082 | hit rate 4.3% among 94,000 | NIH 3T3 viability, CellTiter-Glo ATP luminescence, 48-72 h; further: nearly all actives have a fitted effect of over 55% in size
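First NIH 3T3 cells are plated at 400 cells/well; next compound is pinned in; then plates incubate 48 or 72 hr at 37 °C; finally CellTiter-Glo is added and luminescence read after 10 min.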
hNpr1 antagonist: blocks ANP-stimulated signaling of human Npr1 receptor; Potency, µM (doses to about 46.3 µM), inactives show at the top dose activity change, negative = inhibition, actives largely listed as inhibitors; HEK293 hNpr1 GloSensor cGMP, ANP-stimulated luminescence; hit rate 1.6% among 76,000; AID 1347048; P16066; calls by dose curve; further: nearly all actives have a fitted effect of over 60% in size
Target sequence (P16066 whole entry, looked up): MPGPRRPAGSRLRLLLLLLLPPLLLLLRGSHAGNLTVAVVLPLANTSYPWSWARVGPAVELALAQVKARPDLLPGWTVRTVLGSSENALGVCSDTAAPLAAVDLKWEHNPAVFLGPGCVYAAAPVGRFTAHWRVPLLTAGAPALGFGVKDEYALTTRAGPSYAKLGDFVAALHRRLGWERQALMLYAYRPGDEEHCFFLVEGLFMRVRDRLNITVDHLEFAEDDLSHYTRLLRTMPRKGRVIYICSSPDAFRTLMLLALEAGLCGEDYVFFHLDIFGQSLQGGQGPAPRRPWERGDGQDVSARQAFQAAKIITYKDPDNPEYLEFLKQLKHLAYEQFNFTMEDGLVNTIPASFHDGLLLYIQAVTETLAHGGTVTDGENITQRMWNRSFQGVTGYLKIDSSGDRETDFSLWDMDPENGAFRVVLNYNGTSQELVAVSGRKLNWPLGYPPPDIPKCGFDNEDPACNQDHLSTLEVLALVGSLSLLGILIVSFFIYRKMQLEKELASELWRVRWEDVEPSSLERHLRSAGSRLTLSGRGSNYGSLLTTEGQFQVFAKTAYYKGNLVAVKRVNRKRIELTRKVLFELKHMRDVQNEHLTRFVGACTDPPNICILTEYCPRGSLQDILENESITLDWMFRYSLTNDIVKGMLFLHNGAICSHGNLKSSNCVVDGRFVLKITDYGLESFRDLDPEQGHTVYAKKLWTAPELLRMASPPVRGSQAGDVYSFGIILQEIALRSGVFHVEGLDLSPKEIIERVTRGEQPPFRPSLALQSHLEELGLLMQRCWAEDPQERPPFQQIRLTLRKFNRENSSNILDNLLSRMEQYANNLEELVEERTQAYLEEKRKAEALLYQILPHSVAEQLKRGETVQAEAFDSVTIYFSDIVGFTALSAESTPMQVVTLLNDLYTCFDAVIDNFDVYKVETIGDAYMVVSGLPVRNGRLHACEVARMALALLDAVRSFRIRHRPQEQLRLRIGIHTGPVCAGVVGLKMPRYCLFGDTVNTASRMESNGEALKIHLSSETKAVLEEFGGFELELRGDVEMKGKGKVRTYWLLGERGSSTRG
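Compound pre-incubated 30 min at room temperature on GloSensor-loaded HEK293 cells stably carrying hNpr1 and the pGS-40F cGMP biosensor. Stimulation uses hNppA at 0.1 nM final; luminescence is taken at baseline and 20 min post-agonist.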
GPT2 inhibitor: blocks human glutamate pyruvate transaminase 2. Recombinant GPT2, coupled pyruvate oxidase/HRP Amplex Red fluorescence. Potency, µM (highest dose often 57.7 µM), for the others: at the highest dose activity change, negative = inhibition, usual class: inhibitors. Q8TD30. hit rate 0.25% among 100,000. AID 1671188; further: nearly all actives have a fitted effect of over 60% in size
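Fluorescence read-out: pyruvate from GPT2 turnover coupled to pyruvate oxidase, HRP and Amplex Red (0.2mM ThPP, 0.2U/mL PO and HRP, 50uM Amplex final). Substrates 250uM a-KG, 2mM L-alanine; enzyme 10ng/uL; 30 min RT.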
FLuc inh: inhibitors of firefly (Photinus pyralis) luciferase; hit rate 2.5% among 76,000; P08659; purified P. pyralis luciferase, luminescence, biochemical; Potency, µM (titrated, usually from 115 µM), actives largely listed as inhibitors; AID 1347043; further: nearly all actives have a fitted effect of over 65% in size
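Luminescence read by CCD imager after adding enzyme (10nM final) to wells holding compound, titrated in qHTS. Substrates 10uM each D-luciferin and ATP; buffer 50mM Tris acetate pH 7.5, 10mM Mg acetate, Tween-20, BSA.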
* = called active by the depositor; ! = a repeat was not active; [ ] = another dose, or the depositor's remark. Unless noted, the call rests on the fitted dose curve; in most records, active means well fitted curve in the direction sought with a large enough effect; inconclusive means small, poorly fitted or top-dose-only effect, or another doubt; inactive means no such curve, though single readings can be large; an effect the other way counts as inactive or inconclusive. On the % scale 0 is the no-effect control and ±100 the full control effect; potency means the concentration at half of the fitted maximal effect.

Screening COc1cccc(-c2cn3c(n2)N(C(=O)c2ccoc2)CCC3)c1 returned HEK cytotox inconclusive, 3T3 cytotox inactive, hNpr1 antagonist -2%, GPT2 inhibitor -2% and FLuc inh inactive.
CCOC(=O)N1C[C@@H](CO)[C@@H]2Oc3c(C)cccc3[C@@H]21 was read as HEK cytotox inconclusive and 3T3 cytotox -25%.
Screening COc1ccc(Nc2ccnc(N3CCN(C(=O)N(C)C)CC3)n2)cc1 returned HEK cytotox inconclusive, 3T3 cytotox inconclusive and GPT2 inhibitor inactive.
Cn1ccc2c(C(=O)NCCC(N)=O)nc(-c3cccc(CO)c3)cc21 was read as HEK cytotox inactive, 3T3 cytotox inconclusive, hNpr1 antagonist 4%[70.6 µM], GPT2 inhibitor -3%[88.5 µM] and FLuc inh inactive.
CN1C[C@@H](NC(=O)c2ccccn2)C[C@H]1c1nc(-c2ccc3ccccc3c2)no1 was read as HEK cytotox inconclusive, 3T3 cytotox inconclusive, hNpr1 antagonist -3%[70.6 µM], GPT2 inhibitor 5%[88.5 µM] and FLuc inh 32µM*.
CC1(c2ccccc2)N(Cc2ccccc2)C(=O)OC12CCN(C(=O)Cc1ccc(O)cc1)CC2 (stereo not given) was read as HEK cytotox inconclusive, 3T3 cytotox 6.3µM*, hNpr1 antagonist -17%, GPT2 inhibitor 3% and FLuc inh inactive.
CC(=O)N1CCN(C(=O)c2ccc3oc(-c4cccnc4)nc3c2)CC1 was read as HEK cytotox 3%, 3T3 cytotox -3% and GPT2 inhibitor inactive.
For O=C(Cc1ccc(N(Cc2cccc(F)c2)C(=O)c2ccco2)cc1)NCC1CCCO1 (stereo not given) the results were HEK cytotox inconclusive, 3T3 cytotox -23%, hNpr1 antagonist -2%, GPT2 inhibitor -10% and FLuc inh inactive.
Screening CCN1c2cc(C(=O)Nc3ccc(C(N)=O)cc3)ccc2C(=O)N2CCCCC21 (stereo not given) returned HEK cytotox inconclusive, 3T3 cytotox 32µM*, hNpr1 antagonist 19%, GPT2 inhibitor -2% and FLuc inh inactive.
CCCCNC(=O)c1ccc2c(c1)n(Cc1cccc(OC)c1)c(=O)c1ccnn12 was read as HEK cytotox -7%, 3T3 cytotox inconclusive, hNpr1 antagonist -11%, GPT2 inhibitor inactive and FLuc inh inactive.
Screening Cc1ccccc1-c1cccc(CN2CCOC(CCN)C2)c1 (stereo not given) returned HEK cytotox inconclusive, 3T3 cytotox 20µM*, hNpr1 antagonist -7%, GPT2 inhibitor inconclusive and FLuc inh inactive.
`COc1ccc(-c2nc(-c3c(C)noc3C)cc3c2cc(C)n3CCN(C)C)cc1OC` gave HEK cytotox 89µM*, 3T3 cytotox inconclusive, hNpr1 antagonist -16%[70.6 µM], GPT2 inhibitor inactive and FLuc inh inactive.
`Cc1noc(C)c1C(=O)N[C@H]1CN(CCS(C)(=O)=O)C[C@@H]1C1CC1` gave HEK cytotox 4%, 3T3 cytotox -5%, hNpr1 antagonist -9%, GPT2 inhibitor inactive and FLuc inh inactive.
`O=C(NCCc1ccncc1)C1c2ccccc2C(=O)N(C2CCCCC2)C12CCCCC2` (stereo not given) gave HEK cytotox 40µM*, 3T3 cytotox inconclusive, hNpr1 antagonist -30%, GPT2 inhibitor -9% and FLuc inh inactive.
For c1cnc2nc(-c3c[nH]c4ncccc34)[nH]c2c1 the results were HEK cytotox inconclusive, 3T3 cytotox inconclusive, hNpr1 antagonist 12%[70.6 µM], GPT2 inhibitor -58%[88.5 µM] and FLuc inh 89µM*.
`COC(=O)CNC(=O)C1CCN(c2nc3ncccc3o2)CC1` gave HEK cytotox 4%[172 µM], 3T3 cytotox -8%[138 µM] and GPT2 inhibitor inactive.
CC1CCN(C(=O)c2ccc(-c3ccc(N4CCSCC4)nc3)cc2)CC1 was read as HEK cytotox 20µM*, 3T3 cytotox inconclusive, hNpr1 antagonist inconclusive, GPT2 inhibitor inactive and FLuc inh inconclusive.
Screening COc1ccc(Cl)cc1-c1nc(C2CC(=O)N(C3CCCCC3)C2)no1 (stereo not given) returned HEK cytotox inconclusive, 3T3 cytotox inconclusive, hNpr1 antagonist -2%, GPT2 inhibitor inactive and FLuc inh inactive.
Screening CC(C)C[C@@H]1N[C@H](C(=O)NCCN(C)C)Cc2cn(Cc3ccccn3)c3cccc1c23 returned HEK cytotox inconclusive, 3T3 cytotox 28µM*, hNpr1 antagonist 0%[70.6 µM], GPT2 inhibitor -27%[88.5 µM] and FLuc inh inactive.
Cn1cncc1C(=O)NC1CCN(c2ccc(=O)n(C)n2)CC1 was read as HEK cytotox 4%, 3T3 cytotox -13%, hNpr1 antagonist 1%, GPT2 inhibitor 4% and FLuc inh inactive.
For CN1CCN(Cc2nnc(C(=O)N3CCC[C@@H]3c3ccc(Br)cc3)n2Cc2ccccc2)CC1 the results were HEK cytotox inconclusive, 3T3 cytotox inconclusive, hNpr1 antagonist -14%, GPT2 inhibitor -27% and FLuc inh inactive.
Screening CN1CCN(C(=O)c2ccc(-c3ccc(N4CCCCC4)nc3)cc2)CC1 returned HEK cytotox inconclusive, 3T3 cytotox inconclusive, hNpr1 antagonist -2%, GPT2 inhibitor -10% and FLuc inh 22µM*.
`CC(C)c1nccn1Cc1cc(C(=O)NCc2cc(C(C)(C)C)n[nH]2)n[nH]1` gave HEK cytotox -1%, 3T3 cytotox -4%, hNpr1 antagonist 0%, GPT2 inhibitor inconclusive and FLuc inh inactive.
Screening Cc1ccc(N2CCC(NC(=O)c3ccccc3F)C2=O)cc1 (stereo not given) returned HEK cytotox 2%, 3T3 cytotox inactive, hNpr1 antagonist 3%, GPT2 inhibitor 5% and FLuc inh inactive.
`O=C(NCc1nnc2cc(-c3nc(C4CC4)no3)ccn12)c1c(F)cccc1F` gave HEK cytotox 35µM*, 3T3 cytotox inconclusive, hNpr1 antagonist 2%, GPT2 inhibitor inactive and FLuc inh inactive.
`CC(=O)N1CCC(N2C[C@H](O)C[C@H]2c2nc(-c3ccccc3)no2)CC1` gave HEK cytotox 0%[172 µM], 3T3 cytotox -5%[138 µM], hNpr1 antagonist 1%[70.6 µM], GPT2 inhibitor 4%[88.5 µM] and FLuc inh inactive.
For COc1ccc(CC(=O)N2CCC(c3n[nH]c(=O)n3-c3ccc(C)cc3)CC2)cc1 the results were HEK cytotox -8%, 3T3 cytotox 32µM*, hNpr1 antagonist 0%, GPT2 inhibitor inactive and FLuc inh inactive.
For CNC(=O)c1ccccc1Nc1nc(Nc2ccc(N3CCNCC3)cc2)ncc1Cl the results were GPT2 inhibitor -3%.
For CN(C)S(=O)(=O)N1CC(c2nc(Cc3cccnc3)no2)C1 the results were HEK cytotox -7%, 3T3 cytotox -21% and GPT2 inhibitor -28%.
